Sampled rows, rich in hits. Any-hit rate of the full collection: about 18%.
Six1-Eya2 inh – qHTS Assay for Inhibitors of the Six1/Eya2 Interaction. AlphaScreen GST-Six1/His-Eya2 binding, biochemical; stronger effect = lower value. 360,000 tested, 0.56% active. activity change, % (test concentration not listed). Homeobox protein SIX1 (Homo sapiens) + Protein phosphatase EYA2 (Homo sapiens), …; in the data active = activity change below about -65%; inconclusive = mostly about -30% to -63%
Target sequence (O00167 whole entry, looked up): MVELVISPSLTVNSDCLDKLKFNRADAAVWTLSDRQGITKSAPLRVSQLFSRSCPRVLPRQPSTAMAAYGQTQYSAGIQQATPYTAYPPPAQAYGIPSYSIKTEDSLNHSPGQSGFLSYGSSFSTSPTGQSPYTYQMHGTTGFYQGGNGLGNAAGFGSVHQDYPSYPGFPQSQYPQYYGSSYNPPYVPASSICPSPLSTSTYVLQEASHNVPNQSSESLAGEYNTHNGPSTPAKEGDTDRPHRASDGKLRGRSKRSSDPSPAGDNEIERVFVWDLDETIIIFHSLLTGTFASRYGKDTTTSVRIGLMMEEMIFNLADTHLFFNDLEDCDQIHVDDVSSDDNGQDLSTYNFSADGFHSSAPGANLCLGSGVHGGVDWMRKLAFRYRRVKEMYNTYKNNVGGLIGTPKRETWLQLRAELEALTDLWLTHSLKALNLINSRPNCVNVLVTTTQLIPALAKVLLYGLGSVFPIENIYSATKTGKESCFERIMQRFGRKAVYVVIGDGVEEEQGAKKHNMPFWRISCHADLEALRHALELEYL
Target sequence (Q15475 whole entry, looked up): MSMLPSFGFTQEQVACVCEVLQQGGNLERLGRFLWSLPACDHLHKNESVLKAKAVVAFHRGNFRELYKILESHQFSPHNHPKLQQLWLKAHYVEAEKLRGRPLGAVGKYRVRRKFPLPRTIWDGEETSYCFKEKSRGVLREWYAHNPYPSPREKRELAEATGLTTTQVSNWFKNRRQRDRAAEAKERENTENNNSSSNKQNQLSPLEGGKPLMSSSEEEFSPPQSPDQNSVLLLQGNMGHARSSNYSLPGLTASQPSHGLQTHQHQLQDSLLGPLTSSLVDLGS
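AlphaScreen with GST-Six1 and His-Eya2 (5X mix: 250 nM and 500 nM), glutathione donor and nickel acceptor beads; buffer 50 mM Tris pH 8.0, 300 mM NaCl, 1 mM TCEP; 1 h at 37 C in the dark.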
CtBP-E1A inh – qHTS Assay for Inhibitors of the CtBP/E1A Interaction. AlphaScreen GST-E1A/His-CtBP binding, 1536-well; stronger effect = lower value. activity change, % (no concentration beside the values). 340,000 tested, 0.49% active; in the data active = activity change below about -65%; inconclusive = mostly about -30% to -63%
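GST-E1A and His-tagged CtBP (125 nM each as 5X stock) were preincubated with pin-transferred compound for 2 h at 37 °C in the dark, then glutathione donor and nickel acceptor beads were added for 1 h before AlphaScreen reading.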
DT40 TDP1 CPT – qHTS for Inhibitors of human tyrosyl-DNA phosphodiesterase 1 (TDP1): qHTS in cells in presence of CPT | chicken DT40 Tdp1-/-;hTDP1 cells + 20 nM CPT, ATP luminescence, 48 h | Potency, µM (titrated, usually from 46.2 µM), most hits filed as inhibitors | 420,000 tested, 12% active; also: nearly all actives have a fitted effect of over 55% in size
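Cell growth measured by CellTiter-Glo luminescence after a minimum 48 h, 37 C compound exposure with 20 nM CPT in Tdp1-knockout DT40 cells stably expressing hTDP1, seeded 400/well; qHTS titration format.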
IL1B secr inh – qHTS for Inhibitors of Inflammasome Signaling: IL-1-beta AlphaLISA Primary Screen. THP-1 LPS/ATP IL-1B secretion, AlphaLISA, 16 h; stronger effect = lower value. 360,000 tested, 4.7% active. AID 743279, 2014. activity change, % at 57.5 µM; in the data active = activity change below about -50%; inconclusive = mostly about -30% to -49%
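THP-1 cells pretreated 1 hr with compounds (up to 57.5 uM final), then stimulated with LPS (250 ng/mL final) plus ATP (1.25 mM final); secreted IL-1B measured by AlphaLISA after 16 hr, decreased signal indicating inhibition.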
DT40 TDP1 no CPT – qHTS for Inhibitors of human tyrosyl-DNA phosphodiesterase 1 (TDP1): qHTS in cells in absence of CPT; DT40 Tdp1-/- hTDP1 cells, no CPT, ATP luminescence, 48 h; Potency, µM (top dose mostly 46.2 µM), most hits filed as inhibitors; 420,000 tested, 15% active; also: nearly all actives have a fitted effect of over 55% in size
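Seeded 400 DT40-hTDP1 cells/well (vehicle DMSO, no 20 nM CPT); pinned compounds; ≥48 hr at 37 °C; CellTiter-Glo luminescence as viability measure.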
TDP1 block – qHTS Assay for Inhibitors of Tyrosyl-DNA Phosphodiesterase (TDP1); Tyrosyl-DNA phosphodiesterase 1 (Homo sapiens), Q9NUW8; recombinant TDP1, AlphaScreen DNA substrate cleavage; Potency, µM (series often up to 130 µM), usual class: inhibitors; 350,000 tested, 0.28% active; also: nearly all actives have a fitted effect of over 40% in size
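Tdp1 1 nM final; 15 min RT w/ cpd; substrate 15 nM, 5 min; beads 10 ug/ml, 10 min; AlphaScreen read. Neg ctrl: no enzyme.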
Of the large screens only hits and unclear results are named; the others gave an inactive call. Unless noted, calls follow the shape of the dose curve; as a rule, active = well fitted curve in the direction sought with a large enough effect; inconclusive = small, poorly fitted or top-dose-only effect, or another doubt; inactive = no such curve, though single readings can be large; an effect the other way counts as inactive or inconclusive.

COc1cccc(NC(=O)C(Cc2ccccc2)NS(=O)(=O)c2ccc3c(c2)c(=O)n(C)c(=O)n3C)c1 (configuration not stated)	DT40 TDP1 no CPT inconclusive (no result: Six1-Eya2 inh, CtBP-E1A inh, IL1B secr inh)
CCCc1nc2sc3c(=O)n(N)cnc3c2c2c1CCCC2	DT40 TDP1 CPT 12µM, DT40 TDP1 no CPT 9.2µM (no result: CtBP-E1A inh)
CCOc1ccc(-c2n[nH]c(C)c2Oc2ccc(OC)cc2)c(O)c1	DT40 TDP1 CPT 21µM, DT40 TDP1 no CPT 10µM
COc1cccc(CSc2nc3cc4c(cc3cc2C)OCCO4)c1	DT40 TDP1 CPT inconclusive, DT40 TDP1 no CPT 29.1µM
Cc1ccc(NC(=O)C(c2ccc(Cl)cc2)N2CCOCC2)cc1 (configuration not stated)	DT40 TDP1 CPT inconclusive
Cc1c(CCOC(=O)CC23CC4CC(CC(C4)C2)C3)sc[n+]1CC(=O)c1ccc(Br)cc1	DT40 TDP1 CPT inconclusive, IL1B secr inh -61, DT40 TDP1 no CPT 26µM
CCC(C)(C)n1nnnc1C(c1ccc2ncccc2c1)N1CCN(Cc2ccc3c(c2)OCO3)CC1 (configuration not stated)	none
COc1cc(-c2noc(C3CC(=O)N(c4ccc5c(c4)OCCO5)C3)n2)cc(OC)c1OC (configuration not stated)	DT40 TDP1 CPT inconclusive, DT40 TDP1 no CPT inconclusive (no result: Six1-Eya2 inh, CtBP-E1A inh, IL1B secr inh)
COc1ccnc(N2CCN(c3ccccc3)CC2)c1C#N	DT40 TDP1 CPT inconclusive
CCOc1ccccc1N(CC(=O)Nc1c(C)n(C)n(-c2ccccc2)c1=O)S(=O)(=O)c1ccccc1	none (no result: CtBP-E1A inh)
CC(=O)c1ccc(-n2c(=O)[nH]c(=O)c3c(N)c(C(=O)c4ccc(Cl)cc4)sc32)cc1	DT40 TDP1 CPT inconclusive, DT40 TDP1 no CPT 3.66µM (no result: TDP1 block)
NC(=O)c1ccc(CSc2nc3ccccc3s2)cc1	none
COc1ccc(-c2csc3ncnc(NCCCO)c23)cc1	DT40 TDP1 CPT inconclusive, IL1B secr inh inconclusive, DT40 TDP1 no CPT 8.2µM (no result: TDP1 block)
O=C(Nc1ccc2oc(-c3ccncc3)nc2c1)c1ccccc1	none
O=C(Nc1ccccc1)c1cc(C2CCCCN2C(=O)c2cccs2)on1 (configuration not stated)	DT40 TDP1 CPT inconclusive, DT40 TDP1 no CPT 18.4µM (no result: TDP1 block)
CCCCCCCCOC(=O)c1cc([N+](=O)[O-])c(Sc2ncnc3nc[nH]c23)c([N+](=O)[O-])c1	DT40 TDP1 CPT 2.6µM, IL1B secr inh -71, DT40 TDP1 no CPT 3.3µM (no result: TDP1 block)
CCc1ccc2[nH]c(=O)c(CN(Cc3ccccc3)Cc3nnnn3C(C)(C)C)cc2c1	DT40 TDP1 CPT 14µM, DT40 TDP1 no CPT 11µM (no result: Six1-Eya2 inh, CtBP-E1A inh, IL1B secr inh)
COc1ccccc1N1CCN(C2CCCN(C(=O)c3cc(C)oc3C)C2)CC1 (configuration not stated)	DT40 TDP1 CPT inconclusive, DT40 TDP1 no CPT inconclusive
CC(C)(C)NS(=O)(=O)c1ccc2nc(NC(=O)Cc3cccs3)sc2c1	DT40 TDP1 CPT inconclusive, DT40 TDP1 no CPT 14.6µM
CCc1ccc2c(c1)N(CC(C)CN(C)C)c1ccccc1S2 (configuration not stated)	DT40 TDP1 CPT inconclusive, DT40 TDP1 no CPT 15µM (no result: Six1-Eya2 inh, CtBP-E1A inh, IL1B secr inh, TDP1 block)
COc1ccc(Br)cc1-c1nc2c(c(=O)[nH]c(=O)n2Cc2ccccc2)n1C	DT40 TDP1 no CPT inconclusive
Cc1c(O)ccc(C(=O)CN2CCN(c3ccccc3)CC2)c1O	DT40 TDP1 CPT inconclusive, DT40 TDP1 no CPT 23µM (no result: CtBP-E1A inh)
CCn1c(C)c(C)c2cc(C(=O)NCCCN3CCCC3)ccc21	none
O=C(CCC(=O)Nc1ccc(F)cc1)N/N=C/c1ccc(O)cc1O	Six1-Eya2 inh inconclusive, CtBP-E1A inh inconclusive, DT40 TDP1 no CPT inconclusive
CC1Nc2ncnc(N3CCN(c4ccccc4)CC3)c2N(Cc2ccc(Br)cc2)C1=O (configuration not stated)	DT40 TDP1 CPT inconclusive, IL1B secr inh inconclusive, DT40 TDP1 no CPT 21µM
Cc1ccc(NC(=O)CSc2nc3ccccc3c(=O)n2CCCN2CCCCC2)cc1Cl	DT40 TDP1 CPT 21µM, IL1B secr inh -87, DT40 TDP1 no CPT 21µM
Cc1cc(C)nc(SCc2nnc(SCC(=O)Nc3nccs3)n2C)n1	none
COc1cccc(CC(CC(=O)O)C(=O)Nc2cc(C)ccc2C)c1 (configuration not stated)	none (no result: CtBP-E1A inh)
Cc1c(C(=O)Nc2ccc(F)cc2)sc2nc[nH]c(=O)c12	none (no result: Six1-Eya2 inh, CtBP-E1A inh, IL1B secr inh)
O=C(CN1C(=O)c2ccccc2C1=O)Nc1cccnc1	DT40 TDP1 no CPT inconclusive
COc1ccc(CCNC(=O)c2n[nH]c3ccccc23)cc1	DT40 TDP1 CPT inconclusive
O=C(NCC1CCCO1)c1ccc(NC(=O)c2ccc(Br)cc2)cc1 (configuration not stated)	DT40 TDP1 no CPT inconclusive (no result: IL1B secr inh, TDP1 block)
O=C(/C=C/c1ccc(Cl)cc1Cl)NC(=S)Nc1ccc(CN2CCOCC2)cc1	DT40 TDP1 CPT 16µM, DT40 TDP1 no CPT 13µM
Cc1cc(C(=O)C(=O)O)c(C)n1-c1ccc(Cl)c(Cl)c1	IL1B secr inh inconclusive
Cc1ccc(-c2cc(C(=O)OCC(=O)Nc3ncc(C(F)(F)F)cc3Cl)c3ccccc3n2)cc1	DT40 TDP1 CPT 14.6µM, DT40 TDP1 no CPT inconclusive
CCCCNC(=O)c1ccc2c(OCC)n(CCCC)nc2c1	none
Cc1[nH]c2ccc(-c3nnc(SCC(=O)c4ccccc4F)o3)cc2c1C	DT40 TDP1 no CPT 18µM
COc1cc(/C=N/Nc2cc(C)nc(NS(=O)(=O)c3ccccc3)n2)ccc1O	Six1-Eya2 inh -71, CtBP-E1A inh -73

Screening data deposited in PubChem by National Center for Advancing Translational Sciences (NCATS).
